From PubChem BioAssay (NCI)
About 83,000 compounds went through this panel and 20% of them were active in at least one assay; those are over-represented in the sample as a whole.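 Activity criterion: percent growth below 10, measured after cells in 96-well plates were exposed to a single compound concentration for 48 hours.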 Values without a mark were called inactive. Active and inactive are the calls of the source.

tested on: SF-268 CNS; experiment: NCI-60 one-dose screen, 48 h (100 = growth as untreated, 0 = no growth, -100 = all killed); details: 10 µM unless noted

SMILES | growth
CC1=C(C)C(=O)C(Nc2ccc(C)cc2)=C(Br)C1=O | 97.3%
Cc1ccc(N2CCN(C3=C(Cl)C(=O)c4ncccc4C3=O)CC2)cc1 | 80.2%
COc1ccc2[nH]cc(-c3nc(N)nnc3-c3cn(C)c4ccc(Br)cc34)c2c1 | 39.4%
O=C(/C=C/c1ccccc1Cl)Nc1ncc(Cc2cc(Cl)ccc2Cl)s1 | 43.9%
CN(C)S(=O)(=O)c1ccc(-c2nc(C(Cl)Cl)nc3cc(-c4ccc(F)cc4)nn23)cc1 | 19.4%
Fc1ccc(-c2cn3c(-c4c[nH]c5ccc(Br)cc45)csc3n2)cc1 | 50.9%
C#Cc1nc(/C=C/CCCCCCC(=O)NO)cs1 | 83.2%
C#C[C@]1(O)CC[C@H]2[C@@H]3CC=C4c5sc(Nc6ncccc6C)nc5CC[C@]4(C)[C@H]3CC[C@@]21C | 7.66% (active)
CC(C)=CCC[C@](C)(O)[C@H]1CC[C@]2(C)[C@@H]1CC[C@@H]1[C@@]3(C)CC[C@H](N)C(C)(C)[C@@H]3CC[C@]12C | 86%
Cc1cc2nc3c4cc(C#N)ccc4n(CCN(C)C)c3nc2cc1C | -7.74% (active)
N#Cc1c(-c2cccs2)cc(-c2cnccn2)nc1SCC(=O)N/N=C/c1ccncc1 | 106%
CCOC(=O)c1cccc(NC2=C(Cl)C(=O)C(C)=C(C)C2=O)c1 | 92.8%
c1ccc(-c2cn3c(-c4c[nH]c5ccccc45)csc3n2)cc1 | 79.6%
Cc1cc(Br)ccc1-n1cc(C#N)c(N)c1C(=O)c1ccc(Br)cc1 | 114%
Cn1cc(-c2cc3ncnc(Nc4ccc(NC(=O)Nc5cc(C(C)(C)C)on5)cc4)c3s2)cn1 | 45.5%
Nc1cc(C(=O)N/N=C\c2ccc(OC(F)F)c(OC3CCCC3)c2)nn1CC(O)c1ccccc1 (stereo not given) | 100%
COc1ccc(C2CC(c3cccc(OCCCCOc4cccc(C5=NOC(c6ccc(OC)cc6)C5)c4)c3)=NO2)cc1 (stereo not given) | 108%
O=C(COc1ccc(/C=C2\C(=O)Nc3ccc(Cl)cc32)cc1)Nc1ccc(Cl)cc1 | 51.1%
Cn1cc(-c2nnc(N)nc2-c2c[nH]c3ccc(F)cc23)c2cc(Br)ccc21 | 39.7%
C[C@H](Nc1ncnc2ccc(-c3cnc(Cl)c(NS(C)(=O)=O)c3)cc12)c1ccccc1 | -3.03% (active)

SMILES | growth
O=C(CSc1nc2ccccc2c(=O)n1CCc1ccccc1)Nc1ccc(S(=O)(=O)Nc2ccc(Cl)nn2)cc1 | 96.7%
NS(=O)(=O)c1ccc(Nc2nc(N/N=C/C=C/c3ccccc3)nc(Nc3ccccc3)n2)cc1 | 46%
O=C1[C@H]2Cc3c([nH]c4ccccc34)[C@H](c3ccc(Br)cc3)N2C(=O)CN1C1CCN(CC2CCCCC2)CC1 | 66.8%
CCc1cc2c(cc1Cl)nc1c(=O)[nH]c(=O)nc-1n2CCOCC(C)(C)C | 88.1%
COc1ccc(-c2nc(C#N)c(N3CCC(S(=O)(=O)N4CCOCC4)CC3)o2)cc1 | 94.2%
COC(=O)c1ccc(NC2=C(Cl)C(=O)c3nc(C)ccc3C2=O)cc1 | 72.9%
Cc1ccccc1N1CCN(C2=C(Cl)C(=O)c3ncccc3C2=O)CC1 | 80.2%
CC[C@]12C=CCN3CC[C@@]4(c5ccc(OC)cc5N(C)[C@H]4[C@@](O)(C(=O)OC)[C@@H]1OC(=O)CCN1CCc4ccccc4C1)[C@@H]32 | 85.2%
Cc1nc(N)sc1-c1csc(Nc2ccc(C(F)(F)F)cc2)n1 | 49.5%
Cn1cc(-c2nnc(N)nc2-c2c[nH]c3ccc(Br)cc23)c2cc(Br)ccc21 | 106%
C#C[C@]1(O)CC[C@H]2[C@@H]3CC=C4c5sc(N(C)c6ccccc6)nc5CC[C@]4(C)[C@H]3CC[C@@]21C | 88%
NS(=O)(=O)c1ccc(Nc2nc(Nc3ccccc3)nc(N3N=C(c4ccc(Cl)cc4)CC3c3ccc(Cl)cc3)n2)cc1 (stereo not given) | 59.4%
O=C(CCCCCCN1CC(=O)N2[C@@H](c3ccc(Cl)s3)c3[nH]c4ccccc4c3C[C@H]2C1=O)NO | 81.6%
CCCCc1nc2c(N)nc3ccccc3c2n1Cc1cccc(CN)c1 | 48.7%
N#C/C(=C\c1ccc(-c2ccc(Cl)c(Cl)c2)o1)C(=O)Nc1ncc(Cc2ccc(Cl)cc2)s1 | 34.7%
O=C(Nc1ccc(Cl)c(C(F)(F)F)c1)Nc1ccc2oc(=O)ccc2c1 | 65%
COc1ccc2[nH]cc(/C=N/Nc3ccnc4cc(Cl)ccc34)c2c1 | -60.7% (active)
O=C1Nc2ccccc2/C1=C/c1ccc(OCC(=O)c2ccccc2)cc1 | 96.4%
NS(=O)(=O)c1nnc(/N=C/c2c(O)[nH]c3ccccc23)s1 | 102%
COc1cc(/C=C2/C(=O)Nc3ccc(Cl)cc32)ccc1OCc1ccc(Cl)cc1 | 90.2%
